# PubChem BioAssay
# “And” between values parts separate entries of the source, which are not always exact repeats. Equal values may be shown once. The source made the active and inactive calls. Unless noted, how the calls were made is not given here.
# Legend:
# [1] = circadian clock period modulators, cell-based, LOPAC library, luminescence reporter (AID 2774); conditions: circadian reporter cells, at 7 µM, actives lie on both sides;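 further: values are relative to mean of DMSO wells on each plate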
# [2] = liver-stage malaria parasite growth inhibition, primary screen, cell-based, HepG2, luciferase luminescence, HepG2 viability (AID 624349; in the data active means parasite load remaining mostly below about 12%, no sharp cut-off; inactive means mostly above about 10%;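 further: 100% = mean of DMSO negative control wells on the same plate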); conditions: P. berghei liver stage in HepG2, luciferase luminescence, concentration not given here; parasite load remaining: stronger effect = lower value; viability: measured here: HepG2 viability without parasites
# [3] = Cy5 fluorescence quenching or enhancement artefacts, artefact control for HCV NS3 helicase inhibitor project, biochemical, LOPAC1280 (AID 687037); conditions: Cy5-DNA-NS3h complex fluorescence interference counterscreen
# [4] = stimulators of nuclear beta-catenin in C2C12, primary screen, imaging, WNT3A-conditioned medium, mouse C2C12, NPC library (AID 1117326; in the data active means nuclear beta-catenin stimulation mostly above about 4.2%, no sharp cut-off; inactive means mostly below about 10%); conditions: stronger effect = higher value
# [5] = stimulators of insulin release from INS-1E, primary screen, cell-based, 5 mM glucose, NPC library (AID 1117329;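 active means compound raises insulin release from rat beta cells at 5 mM glucose, no numeric limit stated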); conditions: rat INS-1E insulin secretion, at 10 µM, stronger effect = higher value
# [6] = growth inhibition of GSK3B-pretreated HCT116 cells – cell-based, CellTiter-Glo, 0.2 to 20 µM (AID 1117336;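 active means compounds lowering colon cancer cell viability after pretreatment blocking the GSK3B kinase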); conditions: HCT116 viability after GSK3B inhibitor, at 20 µM, stronger effect = higher value
# [7] = inhibition of endothelial tube formation, primary screen, imaging, VEGF stimulated, CD31 staining, tube area, NPC library (AID 1117340;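 active means compound that reduces growth-factor-driven endothelial tube area in a mixed cell culture, no cutoff stated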); conditions: VEGF-stimulated ADSC/ECFC co-culture, at 10 µM, stronger effect = higher value
# [8] = glucagon-like peptide 1 release enhancers, primary assay, NCI-H716 cell line, NPC library (AID 1117341;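 active means compound raises GLP1 secretion from the human gut endocrine cells, with no numeric limit stated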); conditions: NCI-H716 cells, at 10 µM, stronger effect = higher value
# [9] = HCT116 colon cancer cell growth inhibition, primary screen, CellTiter-Glo luminescence, NPC library (AID 1117342;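 active means compounds that lower survival of HCT116 colon cancer cells in the luminescence readout, no numeric limit stated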); conditions: at 20 µM (top of the series)
# [10] = CellTiter-Glo luminescent readout of SW480 viability loss, NPC library primary (AID 1117343;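 active means compounds that lower viability of the colon cancer cells in the luminescence readout, with no numeric limit stated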); conditions: CellTiter-Glo luminescence; at 20 µM (top of the series)
# [11] = decreased DLD-1 cellular survival, CellTiter-Glo luminescent readout, NPC compound collection, primary HTS (AID 1117346;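 active means compounds that lower survival of DLD-1 colon cancer cells in the luminescence readout, no cutoff given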); conditions: DLD-1 viability, CellTiter-Glo luminescence; at 20 µM (top of the series)
# [12] = target: 6-phosphogluconate dehydrogenase, decarboxylating (Homo sapiens) (UniProt P52209); assay: 6PGD enzyme inhibitors, primary screen, biochemical, human, recombinant enzyme, NADPH absorbance (AID 1159550;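 active means at least 20% inhibition of 6-phosphogluconate dehydrogenase activity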); conditions: recombinant 6PGD, NADPH absorbance 341 nm; at 10 µM; stronger effect = higher value
# Chain of 6-phosphogluconate dehydrogenase, decarboxylating (Homo sapiens) (P52209 whole entry, looked up): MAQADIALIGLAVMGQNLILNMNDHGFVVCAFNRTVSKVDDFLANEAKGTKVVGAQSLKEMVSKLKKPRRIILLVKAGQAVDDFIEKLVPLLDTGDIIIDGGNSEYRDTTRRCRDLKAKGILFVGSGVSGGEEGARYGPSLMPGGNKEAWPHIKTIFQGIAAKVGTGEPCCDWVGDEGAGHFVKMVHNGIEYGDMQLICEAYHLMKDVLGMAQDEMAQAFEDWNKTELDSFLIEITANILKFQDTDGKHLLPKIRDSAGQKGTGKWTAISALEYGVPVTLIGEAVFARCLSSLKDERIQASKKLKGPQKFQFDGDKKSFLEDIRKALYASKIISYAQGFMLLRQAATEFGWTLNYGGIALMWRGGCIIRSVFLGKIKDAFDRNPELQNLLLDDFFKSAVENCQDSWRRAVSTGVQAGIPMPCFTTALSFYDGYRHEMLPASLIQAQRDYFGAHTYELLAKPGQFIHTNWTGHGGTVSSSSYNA
# [13] = differential killing of epithelial or mesenchymal cells, primary screen, imaging, PC-3E GFP, TEM4-18 mCherry, co-culture (AID 1345086;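 active means compounds killing one labelled cell type while sparing the other, by normalised counts and ratio limits, not self-fluorescent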;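 on all read-outs here: cells exposed to compound for 72 h before imaging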;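 on red/green cell ratio (normalised): normalised mesenchymal count divided by normalised epithelial count so high means epithelial killing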); conditions: imaging cell counts, at 1 µM; for red/green cell ratio (normalised): actives lie on both sides
# [14] = test system: Aerobactin synthetase IucA (Klebsiella pneumoniae hvKP1); assay: Biochemical IucA enzyme inhibition primary screen of the Spectrum library (AID 1346200); conditions: malachite green pyrophosphate, A620, at 8 µM, stronger effect = lower value;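 further: 100% = wells without compound and 0% = wells lacking enzyme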
# [15] = sensitizers of A549 cells to miR-34 induction, primary screen, imaging, A549 dox-inducible miR-34, nuclei and caspase counts (AID 1347080;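 active means compounds whose cell count with miR-34 switched on is under 0.7 times the count with it off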); conditions: A549 miR-34 inducible, Hoechst nuclei count, 48 h
# [16] = survival rescue of mitochondrial mutant cells in low glucose, primary screen, MELAS cybrids, Rieske KO mouse fibroblasts, CellTiter-Glo (AID 1508586;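 active means mean z-score across replicates of 1.96 or higher in either the MELAS or the Rieske mutant cell line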;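 further: z relative to plate mean and SD of compound and empty wells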)
# [17] = target: NAD(+) hydrolase SARM1 (Homo sapiens) (UniProt Q6SZW1); assay: SARM1 TIR NADase inhibitors, cell lysate, NAD-Glo luminescence (AID 1508614;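 active means compound whose remaining NAD level is above about 45 nM, limit read from the data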); conditions: SAM-TIR HEK293T lysate NADase, at 1 µM, stronger effect = higher value
# Chain of NAD(+) hydrolase SARM1 (Homo sapiens) (Q6SZW1 whole entry, looked up, the tested form may be a part): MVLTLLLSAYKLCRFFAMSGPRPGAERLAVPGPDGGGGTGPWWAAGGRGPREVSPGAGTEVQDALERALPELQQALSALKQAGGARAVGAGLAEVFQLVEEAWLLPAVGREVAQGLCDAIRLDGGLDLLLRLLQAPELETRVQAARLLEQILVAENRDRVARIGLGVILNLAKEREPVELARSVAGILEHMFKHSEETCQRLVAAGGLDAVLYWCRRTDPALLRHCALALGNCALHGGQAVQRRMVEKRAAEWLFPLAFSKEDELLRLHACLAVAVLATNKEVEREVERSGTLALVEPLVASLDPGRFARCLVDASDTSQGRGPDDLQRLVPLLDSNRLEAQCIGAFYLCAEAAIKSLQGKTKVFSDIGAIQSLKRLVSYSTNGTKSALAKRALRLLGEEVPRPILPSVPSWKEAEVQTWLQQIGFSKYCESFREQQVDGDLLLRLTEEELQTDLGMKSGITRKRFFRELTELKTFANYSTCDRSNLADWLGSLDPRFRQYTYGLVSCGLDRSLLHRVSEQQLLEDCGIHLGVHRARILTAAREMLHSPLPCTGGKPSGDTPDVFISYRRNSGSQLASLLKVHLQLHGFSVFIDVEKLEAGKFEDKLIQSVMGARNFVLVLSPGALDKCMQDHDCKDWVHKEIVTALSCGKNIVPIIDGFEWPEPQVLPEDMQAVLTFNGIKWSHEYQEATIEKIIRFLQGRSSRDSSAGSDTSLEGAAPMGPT
# [18] = target: Mitogen-activated protein kinase 7 (Homo sapiens) (UniProt Q13164); assay: ERK5 transactivation activators in reporter cells, primary screen, cell-based, HTS (AID 1508626;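 active means luciferase signal above three times the same-plate solvent-only control wells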;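 further: luciferase driven by Gal4-ERK5 fusion binding five Gal4 sites before minimal TATA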); conditions: HeLa Gal4-ERK5 transactivation, 18 h, at 5 µM, stronger effect = higher value
# Chain of Mitogen-activated protein kinase 7 (Homo sapiens) (Q13164 whole entry, looked up, the tested form may be a part): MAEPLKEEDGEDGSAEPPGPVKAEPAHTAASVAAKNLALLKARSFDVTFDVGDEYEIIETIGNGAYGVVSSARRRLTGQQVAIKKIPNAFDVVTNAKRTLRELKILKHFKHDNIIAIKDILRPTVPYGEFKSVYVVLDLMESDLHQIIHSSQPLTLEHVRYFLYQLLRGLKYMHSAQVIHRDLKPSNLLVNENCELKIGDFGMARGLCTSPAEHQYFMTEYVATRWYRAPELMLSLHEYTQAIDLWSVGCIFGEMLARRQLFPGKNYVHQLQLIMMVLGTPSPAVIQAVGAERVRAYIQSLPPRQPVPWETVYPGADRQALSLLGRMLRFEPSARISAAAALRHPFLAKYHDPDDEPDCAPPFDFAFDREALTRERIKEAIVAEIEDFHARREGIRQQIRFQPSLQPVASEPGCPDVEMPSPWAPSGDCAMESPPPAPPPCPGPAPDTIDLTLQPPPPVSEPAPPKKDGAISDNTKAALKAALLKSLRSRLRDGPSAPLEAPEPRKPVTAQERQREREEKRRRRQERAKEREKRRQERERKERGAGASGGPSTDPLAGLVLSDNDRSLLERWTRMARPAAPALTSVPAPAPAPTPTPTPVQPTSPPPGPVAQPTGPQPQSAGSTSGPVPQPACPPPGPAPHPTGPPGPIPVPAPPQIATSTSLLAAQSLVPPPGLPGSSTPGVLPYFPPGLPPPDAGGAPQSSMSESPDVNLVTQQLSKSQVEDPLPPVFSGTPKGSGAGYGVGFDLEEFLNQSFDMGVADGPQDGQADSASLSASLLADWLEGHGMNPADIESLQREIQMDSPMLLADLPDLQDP
# [19] = viability rescue of complex I mutant cybrids, primary screen, cell-based, galactose medium, ATP luminescence (AID 1645843;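 active means z-score of at least 1.8 in each of two replicates, scored against plate mean and spread of sample wells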;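 further: positive z means more ATP and so rescue of galactose-driven cybrid death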); conditions: complex I mutant cybrid cells, 72 h, stronger effect = higher value
# [20] = polyglutamine-triggered caspase-3 activation inhibitors, cell-based (AID 1583); conditions: polyglutamine-induced caspase-3 activation, cell assay; stronger effect = higher value;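 tested at 10 µM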
# [21] = measured here: epithelial PC-3E GFP cell survival
# [22] = measured here: mesenchymal TEM4-18 mCherry cell survival
# [23] = measured here: relative caspase fold change +Dox/-Dox
# [24] = measured here: total cells with miR-34 induction, stronger effect = lower value
# [25] = measured here: total cells without miR-34 induction
# [26] = MELAS cybrid survival, CellTiter-Glo 48 h, stronger effect = higher value
# [27] = Rieske KO mouse fibroblast survival, CellTiter-Glo 72 h
smiles,measurement,setting,value
CCC1(C2=NCCN2)Cc2ccccc2O1 (stereo not drawn),period change,[1],0.07 h (inactive)
same,parasite load remaining,[2],40% (inactive)
same,viability,[2],95.5%
same,fluorescence ratio (interference),[3],1 (inactive)
same,nuclear beta-catenin stimulation,[4]; at 10 µM,1.3% (inactive)
same,nuclear beta-catenin stimulation,"[4]; stimulation, at 2 µM",-0.1%
same,insulin secretion stimulation,[5],3% (inactive)
same,viability decrease,[6],-18.3% (inactive)
same,tube area decrease,[7],6.6% (inactive)
same,GLP1 secretion stimulation,[8],2.2% (inactive)
same,inhibition of viability,[9],3.97% (inactive)
same,viability decrease (inhibition),[10],3% (inactive)
same,viability decrease (inhibition),[11],0.7% (inactive)
same,inhibition,[12],2.64% (inactive)
same,red/green cell ratio (normalised),"[13]; counts scaled to control wells, 1 = unselective",0.88 (inactive)
same,normalised cell number,[13]; [21],1.21
same,normalised cell number,[13]; [22],1.07
same,activity remaining,[14],92.2% (inactive)
same,fold change,[15]; stronger effect = lower value,0.923 (inactive) and 0.953 (inactive) and 0.905 (inactive)
same,fold change,[15]; [23],1.9 and 0.731 and 1.02
same,cell count,[15]; [24],9860 and 8980 and 10100
same,cell count,[15]; [25],10700 and 9420 and 11200
same,z-score,[16]; [26],-0.478 (inactive)
same,z-score,[16]; [27],-0.349
same,remaining NAD,[17],10 nM (inactive)
same,luciferase signal,[18],140 AU (inactive)
same,z-score,[19],0.21 (inactive) and 0.18 (inactive) and 0.695 (inactive)
NCC(O)c1ccc(O)cc1 (stereo not drawn),inhibition,[20],-11.8%
same,period change,[1],-0.025 h (inactive)
same,parasite load remaining,[2],79.5% (inactive) and 84.6% (inactive)
same,viability,[2],96% and 67.9%
same,fluorescence ratio (interference),[3],1 (inactive)
same,nuclear beta-catenin stimulation,[4]; at 10 µM,-0.4% (inactive)
same,nuclear beta-catenin stimulation,"[4]; stimulation, at 2 µM",0.8%
same,insulin secretion stimulation,[5],-2.1% (inactive)
same,viability decrease,[6],-4.35% (inactive)
same,tube area decrease,[7],-17.5% (inactive)
same,GLP1 secretion stimulation,[8],1.6% (inactive)
same,inhibition of viability,[9],-5% (inactive)
same,viability decrease (inhibition),[10],18.2% (inactive)
same,viability decrease (inhibition),[11],1.65% (inactive)
same,inhibition,[12],8.94% (inactive)
same,red/green cell ratio (normalised),[13],1 (inactive)
same,normalised cell number,[13]; [21],0.98
same,normalised cell number,[13]; [22],0.97
same,activity remaining,[14],125% (inactive)
same,z-score,[16]; [26],-0.301 (inactive) and 0.485 (inactive)
same,z-score,[16]; [27],-0.195 and -0.00807
same,remaining NAD,[17],10 nM (inactive)
same,luciferase signal,[18],80 AU (inactive)
same,z-score,[19],0.63 (inactive) and -0.045 (inactive)
c1ccc2nc(N3CCNCC3)ccc2c1,inhibition,[20],-24.6%
same,period change,[1],-0.04 h (inactive)
same,parasite load remaining,[2],73.5% (inactive) and 55.7% (inactive) and 53.7% (inactive)
same,viability,[2],107% and 72.2% and 102%
same,nuclear beta-catenin stimulation,[4]; at 10 µM,0.1% (inactive)
same,nuclear beta-catenin stimulation,"[4]; stimulation, at 2 µM",-1.9%
same,insulin secretion stimulation,[5],4% (inactive)
same,viability decrease,[6],41.7% (inactive)
same,tube area decrease,[7],-4.1% (inactive)
same,GLP1 secretion stimulation,[8],3.6% (inactive)
same,inhibition of viability,[9],56.9% (active)
same,viability decrease (inhibition),[10],54.9% (active)
same,viability decrease (inhibition),[11],25% (inactive)
same,inhibition,[12],9.28% (inactive)
same,red/green cell ratio (normalised),[13],1.18 (inactive)
same,normalised cell number,[13]; [21],1.13
same,normalised cell number,[13]; [22],1.34
same,activity remaining,[14],124% (inactive)
same,fold change,[15]; stronger effect = lower value,0.855 (inactive) and 0.953 (inactive) and 0.849 (inactive)
same,fold change,[15]; [23],1.3 and 0.736 and 5.89
same,cell count,[15]; [24],9120 and 9090 and 11300
same,cell count,[15]; [25],10700 and 9530 and 13400
same,z-score,[16]; [26],0.387 (inactive)
same,z-score,[16]; [27],0.0895
same,remaining NAD,[17],10 nM (inactive)
same,luciferase signal,[18],28 AU (inactive)
same,z-score,[19],-0.47 (inactive)
